PubChem BioAssay (NCI)
This is part of a sample that, as a whole, favours compounds with a hit. Of some 83,000 tested, about 20% had one in any assay.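 The endpoint reported here, percent growth, reads 100 for growth as untreated, 0 for no net growth and -100 for all cells dead.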 Active and inactive are the calls of the source. How the source made its calls: active means growth percent below 10; inactive means the rest.

The compounds below were run on HL-60(TB) leukemia (assay: NCI-60 one-dose screen, 48 h (100 = growth as untreated, 0 = no growth, -100 = all killed)). Settings: 10 µM unless noted.

Structure (SMILES) | growth
CC(=O)Oc1ccc(/C=N/NC(N)=S)nc1 | 64.3% (inactive)
COc1ccc(Sc2[nH]c(C=O)c3ccccc23)cc1 | 14.7% (inactive)
CCOc1ccc(/C=N/Nc2cc(C)nc3ccc(Br)cc23)cc1 | 53.3% (inactive)
Clc1ccc2c(N3CCN(c4ccnc(NC5CCCCC5)n4)CC3)ccnc2c1 | -13.8% (active)
O=S(=O)(O)c1cccnc1 | 61.8% (inactive)
COc1ccc2c(=O)c(OC)c(-c3cc(OC)c(OC)c(OC)c3)oc2c1 | 85.1% (inactive)
COc1ccc(C(=O)c2cc3c(OC)c(OC)c(OC)cc3[nH]2)cc1 | 36.1% (inactive)
OC1OC(COC(c2ccccc2)(c2ccccc2)c2ccccc2)C(O)C(O)C1O (stereo not given) | 97.4% (inactive)
Cc1cc(N(CCCNc2ccnc3cc(Cl)ccc23)Cc2ccccn2)nc(N2CCOCC2)n1 | 102% (inactive)
CN1CCN(c2ccc(NC3=CC(=O)c4ncncc4C3=O)cc2)CC1 | -32.1% (active)
COc1ccc2nc(C)cc(Nc3ccccc3O)c2c1 | 5.11% (active)
Cc1ccccc1C(c1ccccc1)c1ccccc1C | 88.4% (inactive)
C[n+]1c(/C=C/c2c(O)ccc3ccccc23)ccc2ccccc21 | 17.9% (inactive)
CC#CC(=O)N1CCC[C@H]1c1nc(-c2ccc(C(=O)Nc3ccccn3)cc2)c2c(N)nccn12 | 130% (inactive)
N/C(=N\c1nc2ccccc2s1)NC(=NC1CCCCC1)NC1CCCCC1 | -36.3% (active)
CCOC(=O)Oc1c(OC)cc(C(=O)O[C@@H]2C[C@@H]3CN4CCc5c([nH]c6cc(OC)ccc56)[C@H]4C[C@@H]3[C@H](C(=O)OC)[C@H]2OC)cc1OC | -27.7% (active)
O=C(N/N=C/c1ccc([N+](=O)[O-])cc1)c1ccccc1Nc1cccc(C(F)(F)F)c1 | 108% (inactive)
NC1[C@H](c2c[nH]c3ccccc23)c2c([nH]c3ccccc23)[C@H]1c1c[nH]c2ccccc12 (stereo not given in full) | 119% (inactive)
N#CC1C(c2ccc(Cl)cc2)=Nc2c(c(-c3ccccc3)nn2-c2ccccc2)C12C(=O)Nc1ccc(Cl)cc12 (stereo not given) | -1.59% (active)
Cc1ccc(/C(=N\N=C(N)N)c2ccccc2)cc1 | -41.6% (active)

Structure (SMILES) | growth
COc1cccc(-c2cn3c(ccc4ccccc43)n2)c1 | 6.28% (active)
COc1ccc(/C(=C\c2ccc3c(c2)OCO3)C(=O)Nc2nc3ccc(F)cc3s2)cc1OC | 93% (inactive)
N#CC1=C(/N=C/c2ccccc2)Oc2c(ccc3ccccc23)C1c1ccc([N+](=O)[O-])cc1 (stereo not given) | 99.1% (inactive)
Clc1nccc2c(-c3csc(-c4c[nH]c5ccccc45)n3)c[nH]c12 | 29.4% (inactive)
C=C1C(=O)O[C@H]2[C@H]1CC/C(COC(=O)NCc1ccc(Cn3c(=O)sn(-c4ccccc4)c3=O)cc1)=C\CC[C@@]1(C)O[C@@H]21 | -25.2% (active)
Oc1c(CN2CCC(N3CCCCC3)CC2)cc(Cc2cc(CN3CCC(N4CCCCC4)CC3)c(O)c3ncccc23)c2cccnc12 | -6.31% (active)
O=C1C(Cl)C(c2ccccc2Cl)N1n1cnnc1 (stereo not given) | 109% (inactive)
C(=C1c2ccccc2-c2ccccc21)c1ccccn1 | 52.3% (inactive)
Oc1ccc(Nc2ccc3ccccc3c2)cc1 | 54.9% (inactive)
CCN1CCN(CC(=O)Nc2nc3ccc(NCc4ccc(Br)cc4)cc3s2)CC1 | 20.1% (inactive)
COc1ccc(/C=C(\C#N)n2nnc3c(F)cccc32)cc1 | -5.39% (active)
O=C1CC(c2ccc3c(c2)OCO3)Nc2cc3c(cc21)OCO3 (stereo not given) | -22.9% (active)
O=C(Nc1ccc(-n2cc(-c3ccncc3)c(-c3ccc(Cl)c(O)c3)n2)cc1)Nc1ccc(Cl)c(C(F)(F)F)c1 | -10.5% (active)
Cc1cc(NC(=O)Nc2cccc3ccccc23)no1 | 99.5% (inactive)
C=C1CC[C@@H]2[C@](C)(COC(C)=O)[C@H](OC(C)=O)CC[C@@]2(C)[C@@H]1CC(Nc1ccc(S(=O)(=O)Nc2ncccn2)cc1)C1=CCOC1=O (stereo not given in full) | -17.2% (active)
CS(=O)(=O)c1ccc(C(=O)N/N=C/c2ccc3c(c2)OCO3)cc1 | 57% (inactive)
CC(C)c1ccc(-c2cnc3nonc3n2)cc1 | -18.3% (active)
COc1cc(OC)c(C(=O)/C=C/c2cccc(C#N)c2)c(OC)c1 | -8.6% (active)
O=C(Nc1nc2ccc(OC(F)(F)F)cc2s1)c1ccc(F)cc1 | 14.3% (inactive)
COc1ccc(C)c2sc(N(Cc3cccnc3)C(=O)c3ccc(C#N)cc3)nc12 | -6.46% (active)
